Measured values published in PubChem BioAssay (Tox21).
Values joined by “and” are separate entries in the source; they are usually repeats but may differ in a detail not shown here. Equal values may be shown once. Records with an inconclusive call do not appear. Where a call stands in place of a potency, no number is given. Where a structure was tested more than once in an assay, its records may differ in their call. Active and inactive are the calls of the source. Unless noted, the call rests on the fitted dose curve; in most records, active means well fitted curve in the direction sought with a large enough effect in the repeat runs; inconclusive means weak or mixed curves; inactive means no such curve, though single readings can be large; an effect the other way counts as inactive or inconclusive.

Key:
[1] = molecular target: Retinoic acid receptor RXR-alpha (Homo sapiens) (UniProt P19793); test: qHTS assay to identify small molecule agonists of the RXR signaling pathway (AID 1159527; calls by dose curve; further: nearly all actives have a fitted effect of over 35% in size; further: potency means the concentration at half of the fitted maximal effect)
Chain of Retinoic acid receptor RXR-alpha (Homo sapiens) (P19793 whole entry, looked up): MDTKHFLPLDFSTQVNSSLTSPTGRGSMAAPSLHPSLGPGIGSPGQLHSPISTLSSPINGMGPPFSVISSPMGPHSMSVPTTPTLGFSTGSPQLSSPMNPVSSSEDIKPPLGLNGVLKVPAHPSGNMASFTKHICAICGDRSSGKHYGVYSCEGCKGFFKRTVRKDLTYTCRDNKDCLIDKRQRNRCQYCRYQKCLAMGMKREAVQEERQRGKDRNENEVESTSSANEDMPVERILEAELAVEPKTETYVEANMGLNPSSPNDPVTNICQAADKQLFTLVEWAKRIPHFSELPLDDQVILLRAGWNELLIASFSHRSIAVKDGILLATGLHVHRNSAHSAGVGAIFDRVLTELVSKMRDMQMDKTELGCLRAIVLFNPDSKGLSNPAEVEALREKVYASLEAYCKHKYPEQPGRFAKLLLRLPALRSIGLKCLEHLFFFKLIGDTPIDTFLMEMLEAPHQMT
Summary of the method: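 Agonist mode; 9-cis retinoic acid positive control. HEK 293T UAS-bla reporter cells, 2% charcoal-stripped FBS, 16 hr compound exposure at 37 C/5% CO2. LiveBLAzer B/G FRET substrate 2 hr RT; ex 405, em 460/530 nm.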

[2] = qHTS assay to identify small molecule agonists of the RXR signaling pathway - cell viability counter screen (AID 1159529); further: nearly all actives have a fitted effect of over 50% in size; further: potency means the concentration at half of the fitted maximal effect
Summary of the method: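 Luminescence from CellTiter-Glo (30 min, RT) measured viability in the same wells as the beta-lactamase reporter readout. Cells: GeneBLAzer RXR-alpha HEK 293T, 2% charcoal-stripped FBS. Compound exposure 16 hr, 37 C.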

[3] = qHTS assay to identify small molecule antagonists of the retinoid acid receptor (RAR) signaling pathway - cell viability counter screen (AID 1159551); further: nearly all actives have a fitted effect of over 35% in size; further: potency means the concentration at half of the fitted maximal effect
Summary of the method: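 In this counter screen, the RARE-luciferase line C3RL4 was exposed for 6 h at 37 C and 5% CO2 to compounds with retinol at 1 uM final. Cellular ATP, read by luminescence, served as the viability measure.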

[4] = qHTS assay to identify small molecule antagonists of the estrogen related receptor (ERR) signaling pathway from Tox21 library - cell viability counter screen (AID 1224834); further: nearly all actives have a fitted effect of over 30% in size; further: potency means the concentration at half of the fitted maximal effect
Summary of the method: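 Counter screen run in ERR cells (2,000 cells/well): cells pre-incubated 6 h, then treated with compounds for 17.5 h at 37 C. Fluorescence was read 30 min after CellTiter-Fluor addition.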

[5] = molecular target: Luciferin 4-monooxygenase (Photinus pyralis) (UniProt P08659); test: qHTS assay to identify small molecule inhibitors of firefly luciferase (AID 1224835); further: series mostly up to about 120 µM; nearly all actives have a fitted effect of over 25% in size
Chain of Luciferin 4-monooxygenase (Photinus pyralis) (P08659 whole entry, looked up): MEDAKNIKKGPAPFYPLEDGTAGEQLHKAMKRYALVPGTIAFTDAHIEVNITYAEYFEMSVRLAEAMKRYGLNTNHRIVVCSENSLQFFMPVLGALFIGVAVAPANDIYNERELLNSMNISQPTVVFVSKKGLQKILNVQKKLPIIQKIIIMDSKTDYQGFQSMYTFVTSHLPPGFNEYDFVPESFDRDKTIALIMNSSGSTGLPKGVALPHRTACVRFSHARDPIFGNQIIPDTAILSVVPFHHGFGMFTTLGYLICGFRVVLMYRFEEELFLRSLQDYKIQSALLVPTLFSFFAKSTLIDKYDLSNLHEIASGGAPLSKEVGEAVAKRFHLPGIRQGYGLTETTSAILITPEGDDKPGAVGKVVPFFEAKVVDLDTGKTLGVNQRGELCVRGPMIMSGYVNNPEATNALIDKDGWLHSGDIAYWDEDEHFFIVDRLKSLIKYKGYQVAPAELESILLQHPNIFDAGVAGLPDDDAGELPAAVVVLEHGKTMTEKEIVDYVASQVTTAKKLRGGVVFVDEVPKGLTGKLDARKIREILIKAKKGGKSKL
Summary of the method: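 Inhibition of purified Photinus luciferase is measured by luminescence. Substrate levels (D-luciferin, ATP) sit at their KM values. Each compound is tested in a concentration series.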

[6] = qHTS assay to identify small molecule agonists of the constitutive androstane receptor (CAR) signaling pathway - cell viability counter screen (AID 1224836); further: nearly all actives have a fitted effect of over 45% in size; further: potency means the concentration at half of the fitted maximal effect
Summary of the method: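 Viability read-out: CellTiter-Fluor fluorescence after 23 h compound exposure at 37 C/5% CO2 in double-stable HepG2-CYP2B6-hCAR cells, with PK11195 present at 0.75 uM final; compounds tested in 15-point titration.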

[7] = qHTS assay to identify small molecule antagonists of the constitutive androstane receptor (CAR) signaling pathway - cell viability counter screen (AID 1224837); further: nearly all actives have a fitted effect of over 45% in size; further: potency means the concentration at half of the fitted maximal effect
Summary of the method: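 CITCO at 50 nM final was added alongside compounds (15 concentrations) to double-stable hCAR/CYP2B6-2.2kb HepG2 cells. Following 23 hr at 37 C, cell viability was quantified by CellTiter-Fluor fluorescence intensity.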

[8] = molecular target: Nuclear receptor subfamily 1 group I member 3 (Homo sapiens) (UniProt Q14994); test: qHTS assay to identify small molecule antagonists of the constitutive androstane receptor (CAR) signaling pathway (AID 1224838); further: nearly all actives have a fitted effect of over 40% in size; further: potency means the concentration at half of the fitted maximal effect
Chain of Nuclear receptor subfamily 1 group I member 3 (Homo sapiens) (Q14994 whole entry, looked up): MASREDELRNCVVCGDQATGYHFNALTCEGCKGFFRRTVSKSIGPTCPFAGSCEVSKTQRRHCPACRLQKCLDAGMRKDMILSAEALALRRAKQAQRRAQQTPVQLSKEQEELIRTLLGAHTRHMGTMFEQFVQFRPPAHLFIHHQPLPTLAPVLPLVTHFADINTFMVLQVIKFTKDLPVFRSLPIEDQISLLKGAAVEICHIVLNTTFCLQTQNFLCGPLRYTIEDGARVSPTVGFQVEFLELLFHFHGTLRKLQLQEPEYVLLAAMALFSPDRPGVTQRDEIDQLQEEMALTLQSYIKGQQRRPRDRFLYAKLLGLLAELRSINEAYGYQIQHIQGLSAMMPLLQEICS
Summary of the method: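 Inhibition of CITCO-driven (50 nM final) CYP2B6 reporter expression is measured in HepG2 cells stably carrying hCAR. Fifteen compound concentrations are applied for 24 h at 37 C, followed by luciferase luminescence.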

[9] = molecular target: Nuclear receptor subfamily 1 group I member 3 (Homo sapiens) (UniProt Q14994); test: qHTS assay to identify small molecule agonists of the constitutive androstane receptor (CAR) signaling pathway (AID 1224839); further: nearly all actives have a fitted effect of over 15% in size; further: potency means the concentration at half of the fitted maximal effect
Summary of the method: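 Luminescence read-out (ONE-Glo, 30 min, room temperature) from double-stable HepG2-CYP2B6-hCAR cells exposed 24 h to 15-point compound series in presence of 0.75 uM PK11195 final.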

[10] = qHTS assay to identify small molecule antagonists of the estrogen related receptor signaling pathway with the pleiotropic PPARgamma coactivator (PGC) from Tox21 10K library - cell viability counter screen (AID 1224840; active means well fitted cell-killing curve with a large enough effect in the repeat runs, not every such curve was filed as active; further: nearly all actives have a fitted effect of over 40% in size; further: potency means the concentration at half of the fitted maximal effect)
Summary of the method: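 Readout: fluorescence intensity from CellTiter-Fluor after 30 min at 37 C/5% CO2. Preceded by 17.5 h treatment of PGC/ERR cells with DMSO-dissolved compounds, added 6 h post-seeding.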

[11] = qHTS assay to identify small molecule antagonists of the estrogen related receptor signaling pathway with the pleiotropic PPARgamma coactivator (PGC) from Tox21 10K library (AID 1224841; call rule not given here; further: actives are mostly falling curves and most rising ones were filed inactive; nearly all actives have a fitted effect of over 50% in size; further: potency means the concentration at half of the fitted maximal effect)
Summary of the method: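 One-Glo luminescence, measured after half an hour at room temperature, quantified reporter output of PGC/ERR cells. These had been plated at 2,000 per well, incubated 6 h, dosed with compounds in DMSO, then kept 18 h at 37 C.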

[12] = qHTS assay to identify small molecule agonists of the estrogen related receptor signaling pathway with the pleiotropic PPARgamma coactivator (PGC) from Tox21 10K library (AID 1224842); further: nearly all actives have a fitted effect of over 15% in size
Summary of the method: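 Luminescence from One-Glo (30 min, room temperature) measured after PGC/ERR cells had 18 h at 37 C with pinned compound (23 nL in DMSO). Cells had been seeded at 2,000 per well and pre-incubated 6 h.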

[13] = qHTS assay to identify small molecule antagonists of the retinoic acid receptor (RAR) signaling pathway (AID 1159552; further: potency means the concentration at half of the fitted maximal effect; nearly all actives have a fitted effect of over 50% in size)
Summary of the method: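 Luminescence from a RARE luciferase reporter in C3RL4 cells served as read-out. Cells received compounds together with 1 uM final retinol and incubated 6 hr at 37 C before detection reagent was added for 30 min at room temperature.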

[14] = qHTS assay to identify small molecule agonists of the retinoic acid receptor (RAR) signaling pathway (AID 1159553)
Summary of the method: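 In this cell-based screen, 1,000 C3RL4 cells per well were cultured overnight, dosed with test chemicals in DMSO for 6 hr, and assessed for RARE luciferase luminescence.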

[15] = qHTS assay to identify small molecule antagonists of the estrogen related receptor signaling pathway with the pleiotropic PPARgamma coactivator (PGC) cell viability counter screen (AID 1224822;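 further: series mostly up to about 46 µM; viability read after 17.5 h compound exposure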)
Summary of the method: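 17.5 h compound treatment of PGC/ERR cells at 37 C; readout CellTiter-Fluor fluorescence; run alongside the PGC/ERR antagonist screen to flag cytotoxic compounds.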

O=C(O)c1ccccc1
Potency [1]: inactive | Potency [2]: inactive | Potency [3]: inactive | Potency [4]: inactive | Potency [5]: inactive | Potency [6]: inactive | Potency [7]: inactive | Potency [8]: inactive | Potency [9]: inactive | Potency [10]: inactive

Cc1ncc([N+](=O)[O-])n1C
Potency [1]: inactive | Potency [2]: inactive | Potency [3]: inactive | Potency [4]: inactive | Potency [5]: inactive | Potency [6]: inactive | Potency [7]: inactive | Potency [8]: inactive | Potency [9]: inactive | Potency [10]: inactive | Potency [11]: inactive | Potency [12]: inactive

CN1CCc2cccc3c2[C@H]1Cc1ccc(O)c(O)c1-3
Potency [1]: inactive | Potency [2]: 18.3 µM (active) | Potency [3]: 69.3 µM (active) | Potency [4]: 27.6 µM (active) and 22.8 µM (active) and 26.6 µM (active) | Potency [5]: inactive | Potency [6]: 49.1 µM (active) and 22.8 µM (active) | Potency [7]: 49.1 µM (active) and 22.8 µM (active) | Potency [8]: inactive | Potency [9]: 15.5 µM (active) and 9.09 µM (active) and 15 µM (active) | Potency [10]: 30.9 µM (active) and 22.8 µM (active) | Potency [11]: 30.9 µM (active) and 20.4 µM (active) and 29.8 µM (active) | Potency [12]: inactive

Cc1cc(=O)oc2cc(O)ccc12
Potency [1]: 43.6 µM (active) | Potency [2]: inactive | Potency [3]: inactive | Potency [5]: inactive | Potency [6]: inactive | Potency [7]: inactive | Potency [8]: inactive | Potency [9]: inactive | Potency [10]: inactive

OC[C@H]1O[C@H](O[C@]2(CCl)O[C@H](CCl)[C@@H](O)[C@@H]2O)[C@H](O)[C@@H](O)[C@H]1Cl
Potency [1]: inactive | Potency [2]: inactive | Potency [3]: inactive | Potency [4]: inactive | Potency [5]: inactive | Potency [6]: inactive | Potency [7]: inactive | Potency [10]: inactive

O=C1O[C@H]([C@@H](O)CO)C(O)=C1O
Potency [1]: inactive and 12.3 µM (active) | Potency [2]: inactive | Potency [3]: inactive | Potency [5]: inactive | Potency [6]: inactive | Potency [7]: inactive | Potency [8]: inactive | Potency [9]: inactive | Potency [10]: inactive

CC(=O)CCC(=O)O
Potency [1]: inactive | Potency [2]: inactive | Potency [3]: inactive | Potency [4]: inactive | Potency [5]: inactive | Potency [6]: inactive | Potency [7]: inactive | Potency [8]: inactive | Potency [9]: inactive | Potency [10]: inactive

CN1CCC[C@H]1c1cccnc1
Potency [1]: inactive | Potency [2]: inactive | Potency [3]: inactive | Potency [4]: inactive | Potency [5]: inactive | Potency [6]: inactive | Potency [7]: inactive | Potency [8]: inactive | Potency [10]: inactive

C1CCC(C(CC2CCCCN2)C2CCCCC2)CC1 (stereo not given)
Potency [2]: 23.9 µM (active) | Potency [3]: 29.8 µM (active) | Potency [13]: 9.44 µM (active) | Potency [4]: 29.8 µM (active) | Potency [5]: inactive | Potency [9]: inactive | Potency [10]: 29.8 µM (active) | Potency [12]: inactive

COc1ccc(OC(F)(F)F)cc1CN[C@H]1CCCN[C@H]1c1ccccc1
Potency [3]: inactive | Potency [4]: 54.5 µM (active) | Potency [5]: inactive | Potency [6]: 61.1 µM (active) | Potency [7]: 54.5 µM (active) | Potency [8]: 54.5 µM (active) | Potency [9]: inactive | Potency [10]: 54.5 µM (active)

Nc1ccc([N+](=O)[O-])cc1O
Potency [1]: inactive | Potency [14]: inactive | Potency [15]: inactive | Potency [8]: inactive | Potency [10]: 30.6 µM (active)
